In PubChem BioAssay (EPA / NIEHS):
Calls of active or inactive are those of the source. The calls were made as follows: active = hit-call score of the fitted dose curve at least 0.9, where 1 is the maximum; inactive = score below 0.9.

Columns and labels:
[1] = target: Transcription factor E2F1 (Homo sapiens) (UniProt Q01094); assay: ATG_E2F_CIS: Attagene CIS-FACTORIAL HepG2 Assay for human E2F Transcription Factor 1 (AID 2282935); details: HepG2 Attagene cis-reporter, E2F reporter RNA transcripts; actives raise or lower the signal
How it was run: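 Transient MRTU transfection of HepG2; 24 h compound exposure; RNA → oligo(dT) RT → PCR → FAM label → HpaI cut → CE fluorescence. Gain/loss of signal fit against DMSO.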

[2] = ATG_E_Box_CIS: Attagene CIS-FACTORIAL HepG2 Assay for human Enhancer Box (E-box) (AID 2282936); details: HepG2 E-box cis-reporter transcription, actives raise or lower the signal
How it was run: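 Transiently transfected HepG2, endogenous TF-driven reporters, 24 h dosing. Readout: RT-PCR plus capillary electrophoresis of fluorescent reporter fragments. Gain or loss of signal fitted bidirectionally against DMSO baseline.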

[3] = ATG_EGR_CIS: Attagene CIS-FACTORIAL HepG2 Assay for human Early Growth Response 1 (EGR1) (AID 2282938); details: HepG2 Attagene CIS-FACTORIAL EGR reporter mRNA; actives raise or lower the signal
How it was run: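 Activity is taken as induction or loss of reporter mRNA versus DMSO, fitted bidirectionally. Transcripts from cis-regulated reporter units in transiently transfected HepG2 were measured after 24 h by RT-PCR with capillary electrophoresis.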

[4] = ATG_M_19_CIS: Attagene CIS-FACTORIAL HepG2 Assay for M19 Transcription Factor (Internal Marker) (AID 2282939); details: HepG2 Attagene CIS-FACTORIAL M19 internal marker reporter; actives raise or lower the signal
How it was run: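 Following a 24 h exposure, RNA from transfected HepG2 cells was reverse-transcribed, PCR-amplified with reporter-specific primers, end-labelled with 6-FAM and HpaI-digested before capillary separation. Values represent gain or loss versus DMSO.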

[5] = ATG_ERE_CIS: Attagene CIS-FACTORIAL HepG2 Assay for Estrogen Response Element (ERE) (AID 2282940); details: HepG2 ERE cis-reporter, Attagene RNA transcript; actives raise or lower the signal
How it was run: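 HepG2, transient cis-reporter units, 24 h exposure. RNA isolated, oligo(dT) RT, reporter-specific PCR, FAM extension, HpaI cut, CE detection. Gain/loss-of-signal vs DMSO.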

[6] = ATG_Ets_CIS: Attagene CIS-FACTORIAL HepG2 Assay for human Erythroblast Transformation Specific (ETS) (AID 2282941); details: HepG2 ETS cis-reporter transcription, actives raise or lower the signal
How it was run: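 RT-PCR/capillary electrophoresis fluorescence read-out of reporter mRNA; HepG2 transient multi-reporter transfection; 24 h compound exposure; gain or loss of signal fitted bidirectionally relative to DMSO.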

[7] = target: Hepatocyte nuclear factor 3-beta (Homo sapiens) (UniProt Q9Y261); assay: ATG_FoxA2_CIS: Attagene CIS-FACTORIAL HepG2 Assay for human Forkhead box A2 (FOXA2) (AID 2282942); details: HepG2 cis-reporter transcription factor activity, 24 h; actives raise or lower the signal
How it was run: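 Reporter transcript induction is measured by fluorescence after capillary electrophoresis of RT-PCR products from HepG2 cells exposed 24 h. Cis-regulated reporter units report endogenous factor activity; curves fitted both directions against DMSO.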

[8] = ATG_FoxO_CIS: Attagene CIS-FACTORIAL HepG2 Assay for human Forkhead box O (FoxO) (AID 2282943); details: HepG2 Attagene cis-reporter, FoxO element, mRNA; actives raise or lower the signal
How it was run: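 Read-out: fluorescence of 6-FAM-labelled reporter cDNA fragments resolved by capillary electrophoresis. Transiently transfected HepG2 cells were dosed for 24 h; activity fitted in both directions relative to DMSO controls.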

[9] = ATG_GATA_CIS: Attagene CIS-FACTORIAL HepG2 Assay for human GATA Binding Protein (AID 2282944); details: HepG2 GATA cis-element reporter, Attagene multiplex mRNA; actives raise or lower the signal
How it was run: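 DMSO serves as negative control and baseline for bidirectional fitting of reporter mRNA changes. HepG2 cells bearing transiently transfected cis-promoter reporters were exposed 24 h; transcripts detected via RT-PCR and capillary electrophoresis.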

[10] = ATG_GLI_CIS: Attagene CIS-FACTORIAL HepG2 Assay for human Zinc Finger Protein GLI1 (AID 2282945); details: HepG2, Attagene cis-factorial reporter mRNA, GLI element; actives raise or lower the signal
How it was run: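 Transiently transfected HepG2 cells report endogenous transcription factor activity via cis-element-driven reporter units. After 24 h compound exposure, reporter mRNA was measured by RT-PCR with capillary electrophoresis; bidirectional fitting against DMSO baseline.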

[11] = ATG_ISRE_CIS: Attagene CIS-FACTORIAL HepG2 Assay for human Interferon Regulatory Factor 1 (IRF1) binding to an Interferon-Stimulated Response Element (ISRE) (AID 2282948); details: HepG2 ISRE cis-reporter (Attagene), mRNA transcription readout; actives raise or lower the signal
How it was run: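 Read-out: fluorescent RT-PCR products resolved by capillary electrophoresis, reporting endogenous transcription factor activity via ISRE-driven reporter mRNA in transfected HepG2 cells dosed for 24 h; gain or loss fitted relative to DMSO.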

[12] = ATG_M_32_CIS: Attagene CIS-FACTORIAL HepG2 Assay for M32 Transcription Factor (Internal Marker) (AID 2282949); details: HepG2 Attagene cis-factorial M32 reporter, mRNA; actives raise or lower the signal;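 also: background control marker of the multiplexed CIS panel rather than a real target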
How it was run: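 Using DMSO as baseline, bidirectional curve fits were applied to reporter mRNA signals. These came from transiently transfected HepG2 cells exposed for 24 h, with RNA analysed by RT-PCR, FAM primer extension, HpaI digestion and CE.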

[13] = ATG_M_06_CIS: Attagene CIS-FACTORIAL HepG2 Assay for M06 Transcription Factor (Internal Marker) (AID 2282950); details: HepG2 Attagene CIS-FACTORIAL M06 internal marker reporter; actives raise or lower the signal
How it was run: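 Fluorescence-labelled RT-PCR products from cis-promoter reporter units, cut with HpaI and resolved by capillary electrophoresis, give the signal. Cells are human HepG2, dosed for 24 h. Serves as background control, fitted relative to DMSO.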

[14] = target: Hypoxia-inducible factor 1-alpha (Homo sapiens) (UniProt Q16665); assay: ATG_HIF1a_CIS: Attagene CIS-FACTORIAL HepG2 Assay for human Hypoxia Inducible Factor 1 (HIF1A) (AID 2282951); details: HepG2 Attagene cis-factorial HIF1a reporter transcription; actives raise or lower the signal
How it was run: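 Fluorescence intensity of capillary-separated, 6-FAM-labelled reporter amplicons gives mRNA induction in HepG2 cells carrying transfected cis-promoter reporter units; cells exposed 24 h, responses fitted up or down from DMSO.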

[15] = target: Hepatocyte nuclear factor 6 (Homo sapiens) (UniProt Q9UBC0); assay: ATG_HNF6_CIS: Attagene CIS-FACTORIAL HepG2 Assay for human Hepatocyte Nuclear Factor 6 (HNF6) (AID 2282952); details: HepG2 Attagene cis-factorial HNF6 reporter transcription; actives raise or lower the signal
How it was run: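 First, HepG2 cells were transfected with the multiplexed cis reporter library and dosed with chemical for 24 h. Next, RNA was reverse-transcribed, PCR-amplified and fluorescently labelled. Finally, HpaI-digested fragments were read by capillary electrophoresis.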

[16] = ATG_MRE_CIS: Attagene CIS-FACTORIAL HepG2 Assay for human Metal Responsive Element (MRE) (AID 2282954); details: HepG2 MRE cis-reporter transcription, Attagene multiplex; actives raise or lower the signal
How it was run: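 RT-PCR/capillary electrophoresis readout of reporter mRNA, 24 h post-dosing, in HepG2 cells transfected with multiplexed cis-regulated reporter constructs. Gain or loss of signal fitted bidirectionally against DMSO baseline.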

[17] = target: Heat shock factor protein 1 (Homo sapiens) (UniProt Q00613); assay: ATG_HSE_CIS: Attagene CIS-FACTORIAL HepG2 Assay for human Heat Shock Transcription Factor 1 (HSE) (AID 2282953); details: HepG2 HSE cis-reporter, Attagene RNA transcription; actives raise or lower the signal
How it was run: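 After a 24 h incubation with test chemical, transfected HepG2 cells were harvested for RNA; reporter transcripts were measured by RT-PCR and capillary electrophoresis. Values reflect gain or loss of signal relative to DMSO.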

[18] = ATG_GRE_CIS: Attagene CIS-FACTORIAL HepG2 Assay for human Glucocorticoid Response Elements (GRE) (AID 2282947); details: HepG2 GRE cis-reporter, Attagene multiplex mRNA; actives raise or lower the signal
How it was run: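 Read-out: fluorescent reporter-transcript fragments separated by capillary electrophoresis after RT-PCR. Transiently transfected HepG2 cells carrying cis-element-driven reporter units were dosed for 24 h; gain or loss of signal fitted against DMSO control.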

Measured: outcome

Transcription factor E2F1 (Homo sapiens), sequence (Q01094 whole entry, looked up): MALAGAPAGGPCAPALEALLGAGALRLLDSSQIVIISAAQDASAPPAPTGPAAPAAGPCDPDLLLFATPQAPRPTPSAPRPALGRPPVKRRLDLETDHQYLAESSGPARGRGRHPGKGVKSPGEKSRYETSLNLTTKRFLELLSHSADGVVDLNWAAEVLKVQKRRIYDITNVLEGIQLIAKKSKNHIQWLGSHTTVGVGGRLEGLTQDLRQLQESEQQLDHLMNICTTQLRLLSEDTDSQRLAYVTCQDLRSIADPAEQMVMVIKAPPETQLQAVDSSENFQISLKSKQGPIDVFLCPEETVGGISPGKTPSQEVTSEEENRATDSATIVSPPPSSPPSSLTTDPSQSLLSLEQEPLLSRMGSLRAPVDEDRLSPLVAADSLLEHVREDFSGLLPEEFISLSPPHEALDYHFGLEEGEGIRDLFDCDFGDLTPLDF
Hypoxia-inducible factor 1-alpha (Homo sapiens), sequence (Q16665 whole entry, looked up): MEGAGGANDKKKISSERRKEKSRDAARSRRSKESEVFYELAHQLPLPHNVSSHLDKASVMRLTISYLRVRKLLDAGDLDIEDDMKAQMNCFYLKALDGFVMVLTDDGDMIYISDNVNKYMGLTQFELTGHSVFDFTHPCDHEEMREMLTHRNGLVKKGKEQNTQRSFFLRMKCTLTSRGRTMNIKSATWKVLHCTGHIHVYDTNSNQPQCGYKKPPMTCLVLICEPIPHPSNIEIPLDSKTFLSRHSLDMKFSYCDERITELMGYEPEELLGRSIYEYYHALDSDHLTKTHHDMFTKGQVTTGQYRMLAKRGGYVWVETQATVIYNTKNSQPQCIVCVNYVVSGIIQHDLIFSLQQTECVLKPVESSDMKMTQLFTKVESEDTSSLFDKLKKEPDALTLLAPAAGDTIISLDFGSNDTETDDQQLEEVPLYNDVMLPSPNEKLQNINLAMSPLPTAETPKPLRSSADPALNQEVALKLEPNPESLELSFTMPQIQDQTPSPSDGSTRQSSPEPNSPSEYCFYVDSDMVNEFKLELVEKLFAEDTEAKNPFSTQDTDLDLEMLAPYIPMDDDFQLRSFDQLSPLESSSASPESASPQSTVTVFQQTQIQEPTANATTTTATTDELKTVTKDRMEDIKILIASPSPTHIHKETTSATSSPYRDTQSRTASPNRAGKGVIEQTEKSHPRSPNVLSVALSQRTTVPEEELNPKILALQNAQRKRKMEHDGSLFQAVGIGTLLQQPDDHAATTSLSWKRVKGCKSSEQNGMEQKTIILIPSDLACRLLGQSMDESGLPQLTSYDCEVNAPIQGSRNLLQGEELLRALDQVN
Hepatocyte nuclear factor 6 (Homo sapiens), sequence (Q9UBC0 whole entry, looked up, the tested form may be a part): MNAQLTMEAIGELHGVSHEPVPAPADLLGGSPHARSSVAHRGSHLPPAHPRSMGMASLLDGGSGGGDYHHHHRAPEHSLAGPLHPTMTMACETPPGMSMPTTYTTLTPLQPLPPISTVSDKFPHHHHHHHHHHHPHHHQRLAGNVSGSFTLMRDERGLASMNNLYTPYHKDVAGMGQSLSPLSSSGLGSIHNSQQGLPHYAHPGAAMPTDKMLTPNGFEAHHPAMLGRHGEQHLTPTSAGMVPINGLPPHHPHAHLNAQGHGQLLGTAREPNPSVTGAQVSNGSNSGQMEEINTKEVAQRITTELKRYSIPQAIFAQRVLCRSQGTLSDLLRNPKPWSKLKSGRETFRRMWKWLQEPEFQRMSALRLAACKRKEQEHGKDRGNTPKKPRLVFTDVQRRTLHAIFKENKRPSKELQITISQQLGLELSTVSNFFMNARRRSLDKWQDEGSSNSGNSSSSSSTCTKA
Hepatocyte nuclear factor 3-beta (Homo sapiens), sequence (Q9Y261 whole entry, looked up): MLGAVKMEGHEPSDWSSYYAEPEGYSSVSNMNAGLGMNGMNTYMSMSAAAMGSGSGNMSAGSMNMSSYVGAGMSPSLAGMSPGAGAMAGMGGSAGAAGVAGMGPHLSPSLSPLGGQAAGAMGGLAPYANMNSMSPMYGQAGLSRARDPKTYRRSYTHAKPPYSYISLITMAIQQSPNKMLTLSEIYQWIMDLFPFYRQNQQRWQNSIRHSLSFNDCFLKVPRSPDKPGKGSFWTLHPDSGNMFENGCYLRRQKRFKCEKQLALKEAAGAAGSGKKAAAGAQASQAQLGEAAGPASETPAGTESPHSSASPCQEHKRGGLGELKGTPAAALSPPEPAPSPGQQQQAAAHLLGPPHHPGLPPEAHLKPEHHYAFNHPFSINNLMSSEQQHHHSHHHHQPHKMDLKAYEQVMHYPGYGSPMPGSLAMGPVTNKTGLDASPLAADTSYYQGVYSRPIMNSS
Heat shock factor protein 1 (Homo sapiens), sequence (Q00613 whole entry, looked up): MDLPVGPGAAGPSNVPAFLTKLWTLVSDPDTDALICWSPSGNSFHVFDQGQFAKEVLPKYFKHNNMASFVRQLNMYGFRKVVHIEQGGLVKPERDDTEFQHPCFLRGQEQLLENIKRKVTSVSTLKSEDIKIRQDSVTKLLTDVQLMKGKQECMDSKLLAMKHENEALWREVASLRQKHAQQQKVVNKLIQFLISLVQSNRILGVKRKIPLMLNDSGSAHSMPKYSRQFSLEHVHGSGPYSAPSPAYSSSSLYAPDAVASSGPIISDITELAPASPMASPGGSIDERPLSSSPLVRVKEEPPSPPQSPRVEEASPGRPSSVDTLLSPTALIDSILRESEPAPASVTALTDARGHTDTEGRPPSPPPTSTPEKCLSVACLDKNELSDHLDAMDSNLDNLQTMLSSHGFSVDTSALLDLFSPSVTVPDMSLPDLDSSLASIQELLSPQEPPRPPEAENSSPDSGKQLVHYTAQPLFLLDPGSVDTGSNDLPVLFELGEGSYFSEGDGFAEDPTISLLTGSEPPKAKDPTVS

O=c1n(Cl)c(=O)n(Cl)c(=O)n1Cl
not listed: [16] | [17] | [18]
inactive: all other assays above

Clc1nc(Cl)nc(Nc2ccccc2Cl)n1
not listed: [17] | [18]
inactive: all other assays above

Nc1cnn(-c2ccccc2)c(=O)c1Cl
not listed: [18]
inactive: all other assays above

CCCCC(C#N)(Cn1cncn1)c1ccc(Cl)cc1 (centres undefined)
not listed: [16] | [17]
inactive: all other assays above

COc1cc(Cl)c(OC)cc1Cl
not listed: [16] | [17] | [18]
inactive: all other assays above
